Assay results as given in PubChem BioAssay (EPA / NIEHS).
The source made the active and inactive calls. The calls were made as follows: active = hit-call score of the fitted dose curve at least 0.9, where 1 is the maximum; inactive = score below 0.9.

Molecular target: Paired box protein Pax-6 (Homo sapiens) (UniProt P26367)
Assay: ATG_Pax6_CIS: Attagene CIS-FACTORIAL HepG2 Assay for human Paired Box 6 (PAX6) (AID 2282956)
Conditions: HepG2 CIS-FACTORIAL PAX6 reporter transcription, RNA readout; actives raise or lower the signal
Experimental: ATG_CIS is a cell-based, multiplexed-readout assay that uses HepG2, a human liver cell line, with measurements taken at 24 hours after chemical dosing in a 24-well plate.ATG_Pax6_CIS is one of 52 assay component(s) measured or calculated from the ATG_CIS assay. It is designed to make measurements of mRNA induction, a form of inducible reporter, as detected with fluorescence intensity signals by Reverse transcription polymerase chain reaction (RT-PCR) and Capillary electrophoresis technology.Data from the assay component ATG_Pax6_CIS was analyzed into 1 assay endpoint. This assay endpoint, ATG_Pax6_CIS, was analyzed with bidirectional fitting relative to DMSO as the negative control and baseline of activity. Using a type of inducible reporter, measures of mRNA for gain or loss-of-signal activity can be used to understand the reporter gene at the transcription factor-level as they relate to the gene PAX6. Furthermore, this assay endpoint can be referred to as a primary readout, because this assay has produced multiple assay endpoints where this one serves a reporter gene function. To generalize the intended target to other relatable targets, this assay endpoint is annotated to the dna binding intended target family, where the subfamily is paired box protein.
Human liver HepG2 cells are transiently transfected with multiple reporter transcription units (MRTUs) in 6-well plates using FuGene 6 reagent (Roche; 3 ml FuGene/1 mg DNA). The MRTU constructs are regulated by a cis-regulating element (promoter). […] A major difference between the CIS and TRANS system is that in CIS activities of endogenous TFs are measured, whereas the TRANS assay evaluates changes in activities of exogenous, chimeric NR-Gal4 proteins. […] At the end of 24 hour incubation, total RNA was isolated using TriZol reagent (Invitrogen). The isolated RNA is then reverse-transcribed using oligo(dT) primer and Mo-MLV reverse transcriptase (Invitrogen) with DNAse I (Ambion) treatment for 30 min. The one-tenth of the produced cDNA was amplified by PCR using Taq DNA polymerase (Invitrogen) and two reporter sequence-specific primers. The PCR products were fluorescently labeled by primer extension with 6-arboxyfluorescein (6-FAM) 5'-labeled reporter sequence-specific primer (2 min at 95 C, 20 s at 68 C and 10 min at 72 C) and these products were digested with 5U of HpaI (New England Biolabs) for 2h at 37 C. The fragments were purified using Qiaquick PCR columns (Qiagen), analyzed on an ABI 3130xL genetic analyzer (Applied Biosystems) with peak positions identified by using a set of X-rhodamine (ROX)-labeled MapMarker1000 molecular weight standards (BioVentures). The raw capillary electrophoresis data was processed using Attagraph software (Attagene).

Paired box protein Pax-6 (Homo sapiens), sequence (P26367 whole entry, looked up): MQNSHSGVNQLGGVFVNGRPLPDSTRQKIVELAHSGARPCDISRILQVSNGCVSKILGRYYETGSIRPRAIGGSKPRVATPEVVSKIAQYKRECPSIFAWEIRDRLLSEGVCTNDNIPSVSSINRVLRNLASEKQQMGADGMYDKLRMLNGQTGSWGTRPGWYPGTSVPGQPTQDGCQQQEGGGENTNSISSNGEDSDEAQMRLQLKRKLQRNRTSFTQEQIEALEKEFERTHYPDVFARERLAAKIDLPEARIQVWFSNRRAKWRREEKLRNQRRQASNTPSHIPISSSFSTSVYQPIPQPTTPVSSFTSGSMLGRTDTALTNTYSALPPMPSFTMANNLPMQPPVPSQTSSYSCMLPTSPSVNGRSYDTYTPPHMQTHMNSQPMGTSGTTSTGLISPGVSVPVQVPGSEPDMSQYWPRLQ

SMILES	outcome	AC50
CCCCCCCCCCCCCC(=O)OCC	inactive	
O=C(O)C1=NN(c2ccc(S(=O)(=O)O)cc2)C(=O)C1	inactive	
CC(C)=CCCC(C)=CC(=O)O	inactive	
COC(=O)c1cccc(C(=O)OC)c1	inactive	
CCCCOCCOC(=O)c1ccccc1C(=O)OCCOCCCC	inactive	
CC(C)(O)CCc1ccccc1	inactive	
OCCCO	inactive	
COc1ccc2[nH]cc(CCNC(C)=O)c2c1	inactive	
Nc1ccc(O)c(N)c1	inactive	
CC1=CC[C@@H]2C[C@H]1C2(C)C	inactive	
Cc1cccc(O)c1	inactive	
CC1(C)CC(=O)CC(C)(C)N1	inactive	
c1ccc(Sc2ccccc2)cc1	inactive	
CC(C)(CO)CO	inactive	
COC(=O)C(C)Oc1ccc(Oc2ncc(C(F)(F)F)cc2Cl)cc1 (stereo not given)	inactive	
CCCCCc1cccc(=O)o1	inactive	
CC(O)CN (stereo not given)	inactive	
C=CC(=O)OCC(CO)(COC(=O)C=C)COC(=O)C=C		11.9 µM (active)
O=S(=O)(O)CCCN1CCOCC1	inactive	
C1CCCNCC1	inactive	

SMILES	outcome	AC50
Nc1ccc(N)c([N+](=O)[O-])c1	inactive	
C1=COCCC1	inactive	
CC(C)CCOC(=O)CC(C)C	inactive	
NC(N)=S	inactive	
C1COCO1	inactive	
CCCCOCCOCCO	inactive	
C=C(C)C(=O)OCCN(C)C	inactive	
ClCCOCCOCCCl	inactive	
Cc1ccc(C(C)(C)O)cc1	inactive	
CC(=O)C1C(=O)C=C(C)OC1=O (stereo not given)	inactive	
CCCCCCCC(=O)N(C)C	inactive	
CCCCC(CC)COCCO (stereo not given)	inactive	
CC1COC(=O)O1 (stereo not given)	inactive	
CCCO	inactive	
CCCCN(CCCC)CCCCCCN(CCCC)CCCC	inactive	
CCCCCC#CC(=O)OC	inactive	
CC/C=C\CCOC(C)OCC (stereo not given)	inactive	
O=C(O)c1ccc(C(=O)O)c(C(=O)O)c1	inactive	
CC/C=C\C#N	inactive	
C=CC(C)CCCC(C)(C)O (stereo not given)	inactive	
